# M1 ag parental = counter-screen for M1 agonists: effect in parental CHO-K1 cells; Fluo-8 calcium fluorescence; scaled to maximal ATP response, vehicle zero; activation, % at 3 µM; actives 0.48% (n = 360,000); AID 602248, 2012; in the data active = activation above about 15%;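 also: untransfected CHO-K1 host cells lacking M1 receptor as counterscreen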
# CHO-K1 Ca antag = counter-screen for M1 antagonists: effect in parental CHO-K1 cells. ATP-induced calcium, Fluo-8 fluorescence. inhibition, % at 3 µM. actives 0.6% (n = 360,000). AID 602250;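 active = inhibition above a per-plate cutoff, the plate's mean sample inhibition plus 3 SD, cut at about 24% in these data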;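 also: 0% = DMSO plus EC80 ATP and 100% = DMSO alone without ATP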
# CHRM1 antagonist = human M1 muscarinic receptor antagonists, primary screen, CHO-K1 cells, Fluo-8 calcium fluorescence, 1536-well; Muscarinic acetylcholine receptor M1 (Homo sapiens), P11229; CHO-K1 hM1, ACh EC80 antagonist; inhibition, % at 3 µM; actives 1.3% (n = 360,000); AID 588852, 2011;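 active = percent inhibition above its own plate's cutoff, namely the mean of that plate's compound wells plus 3 SD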;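 also: peak over basal fluorescence ratio during 140 s after agonist addition; 0% = ACh EC80 plus DMSO and 100% = DMSO alone without agonist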
# Target sequence (P11229 whole entry, looked up): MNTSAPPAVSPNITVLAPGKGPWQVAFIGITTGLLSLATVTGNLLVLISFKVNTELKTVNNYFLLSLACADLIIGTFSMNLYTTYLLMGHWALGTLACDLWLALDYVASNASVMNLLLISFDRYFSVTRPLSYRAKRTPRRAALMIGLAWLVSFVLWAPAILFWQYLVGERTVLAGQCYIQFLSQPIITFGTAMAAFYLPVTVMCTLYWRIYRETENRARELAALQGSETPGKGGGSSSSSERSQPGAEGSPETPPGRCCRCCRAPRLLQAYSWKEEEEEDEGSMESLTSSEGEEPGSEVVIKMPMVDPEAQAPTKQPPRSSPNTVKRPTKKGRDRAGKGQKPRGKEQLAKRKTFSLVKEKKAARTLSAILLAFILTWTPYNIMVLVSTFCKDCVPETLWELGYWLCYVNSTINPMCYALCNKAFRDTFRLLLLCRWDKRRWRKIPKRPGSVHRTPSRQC
# M1 PAM parental = nonselective calcium activators in parental CHO-K1 cells, primary screen, counter-screen for M1 PAM project, cell-based, Fluo-8 calcium fluorescence, full deck, 1536-well; ATP EC20; 0% at ATP EC20, 100% at ATP max; activation, % at 3 µM; actives 0.02% (n = 360,000); AID 602247, 2012;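 active = activation above the run cutoff, the mean activation of all test compounds plus 3 SD, cut at about 40% in these data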;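 also: peak over basal fluorescence ratio in a 140 s read after ATP addition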
# M1 ag = human M1 muscarinic receptor agonists, primary screen, Fluo-8 calcium fluorescence, CHO-K1 cells, HTS | actives 0.33% (n = 360,000) | activation, % at 3 µM | CHO-K1 hM1, agonist mode; 0% DMSO, 100% acetylcholine EC100 | Muscarinic acetylcholine receptor M1 (Homo sapiens), P11229;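 active = activation above the run's mean compound activation plus 3 SD, cut at about 16% in these data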;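 also: peak over basal fluorescence ratio within a 140 s kinetic read after compound addition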
# M1 PAM = human M1 muscarinic receptor positive allosteric modulators, primary screen, CHO-K1 cells, Fluo-8 calcium fluorescence, 1536-well; Muscarinic acetylcholine receptor M1 (Homo sapiens), P11229; CHO-K1 hM1, ACh EC20; 0% = ACh EC20, 100% = maximal ACh; activation, % at 3 µM; actives 0.088% (n = 360,000); AID 588819, 2011; in the data active = activation above about 19%, passing the limit was not always enough
# Active calls of the source: *; · = not tested or not shown; ! = a repeat was not active. A selection: hits, their analogues and other compounds. The true share with any hit is near 2.3%.
SMILES,M1 ag parental,CHO-K1 Ca antag,CHRM1 antagonist,M1 PAM parental,M1 ag,M1 PAM
CCN1/C(=C/c2ccc3ccccc3[n+]2CCCS(=O)(=O)[O-])C=Cc2cc(C)ccc21,0,1,-10,-10,8,19
N#CC1(CCCN2CCCCC2)c2ccccc2CCc2ccccc21,2,-14,68*,16,-5,-25
COC(=O)C1CC2=C(CCCC2=O)N(Cc2ccccc2)C1=O (centres undefined),0,-10,-13,1,-3,6
Cc1cccc(OCC(=O)N2CCN(c3nnc(-c4ccccc4)c4ccccc34)CC2)c1,5,-6,57*,9,-6,-28
O=C(Nc1cccc(Cl)c1)O/N=C\c1ccncc1,2,-4,-6,-3,2,-6
CCc1ccc(NC(=O)NCc2cccnc2)cc1,1,-10,-10,10,-3,6
CN(C)CCC(Oc1ccccc1OCc1ccccc1)c1ccccc1 (centres undefined),11,-4,46*,7,1,-21
Cc1ccc(NC(=O)CN(C)C(=O)C(C)OC(=O)c2ccccc2NCCO)cc1 (centres undefined),0,-2,-27,8,2,28*
CCC(C)[C@H](NC(=O)C1CC(=O)N(c2ccc(OC)cc2)C1)C(=O)N1CCCCC1 (some centres undefined),2,-24,-9,32,-3,11
O=C(COC(=O)c1ccccc1)Nc1cccc(S(=O)(=O)NC2=NCCCCC2)c1,0,-9,-7,20,-6,7
Cc1ccc(CNC(=O)c2ccccc2NC(=O)CN2CC(C)OC(C)C2)cc1 (centres undefined),5,-12,3,12,-2,0
CCOC(=O)/C=C1/SCC(=O)N1CC(=O)Nc1ccc2c(c1)CCC2,1,-16,-18,22,-2,3
COCCN(C(=O)c1ccc(OCC(C)C)cc1)c1c(N)n(Cc2ccccc2)c(=O)[nH]c1=O,0,-9,-8,9,-1,10
O=C(N/N=C/c1cc(Cl)cc(Cl)c1O)c1ccncc1,15*,-3,-1,2,13,2
O=C(OCC(=O)N(C1CCCCC1)C1CCCCC1)c1ccc(Cl)nc1,0,-10,-22,17,0,24*
COc1cccc(NC(=O)CSc2nnnn2C2CCCCC2)c1,1,-11,-3,4,-1,-1
CC(C)C[C@H]1CNC(=S)N1CC1CCN(CC2CCC(C(C)(C)C)CC2)CC1 (some centres undefined),1,-6,76*,9,-10,-31
CC(NC(=O)c1ccccc1NC(=O)CN1CCc2ccccc2C1)c1ccccc1 (centres undefined),7,-13,-2,40*,4,3
O=C(O)c1cn(Cc2ccccc2)c2ccccc2c1=O,1,-5,62*,23,82*,-11
CCc1cccc(CC)c1NC(=O)CN1C2CCCC1CC(NC(=O)Nc1cccc(OC)c1)C2 (centres undefined),1,-12,-2,4,-3,5
CC1=CN2C(c3cccc([N+](=O)[O-])c3)=NON(c3ccc(C)cn3)C2C=C1 (centres undefined),1,1,-10,9,-5,9
Cn1c(O)c(N=Nc2nc(-c3ccccc3)cs2)c2ccccc21,0,1,2,-1,0,-2
COc1ccc(NC(=O)CN(C)CC(=O)Nc2sc3c(c2C#N)CCC3)cc1,0,21,34*,-13,1,-5
CN(C)c1ccc(/C=C2\Oc3ccc(C#Cc4cccc(N)c4)cc3C2=O)cc1,10,2,35*,-13,29*,-18
Cn1c(=O)[nH]c(=O)c2c1nc(N1CCOCC1)n2CCCSc1ncccn1,16*,-6,-2,0,-3,2
SMILES,M1 ag parental,CHO-K1 Ca antag,CHRM1 antagonist,M1 PAM parental,M1 ag,M1 PAM
O=C(COc1cccnc1[N+](=O)[O-])Nc1ccc2c(c1)OC(F)(F)O2,4,-1,50*,22,-8,-26
COC(=O)Cc1ccc(OC2(C)CCN(Cc3ccc(-c4ccccn4)cc3)C2)cc1 (centres undefined),1,5,59*,2,-8,-30
Cn1c(N)c(C(=O)CSc2nnnn2-c2ccccc2)c(=O)n(C)c1=O,0,-5,-4,0,-1,4
CCCCCCCCCCOC(=O)Cn1c(COc2ccc(OC)cc2)[n+](C)c2ccccc21,7,13,41*!,-2,-11,-16
O=C(NCc1ccccc1)/C(=C\c1ccc(F)cc1)NC(=O)c1ccco1,0,-6,-7,9,-2,2
CCOc1ccccc1N1CCN(C(=O)c2cc(S(=O)(=O)N3CCCCC3)ccc2C)CC1,6,5,31*,-15,-2,-16
O=C(c1cc(-c2ccccc2)nc2ccccc12)N1N=C(C(F)F)CC1(O)C(F)F (centres undefined),2,-2,-2,17,7,22*
COc1cc(C(=O)Oc2cccc(Nc3ncnc4ccccc34)c2)cc(OC)c1OC,11,11,41*,-3,0,-20
CNC(=O)N1c2ccccc2CCc2ccccc21,0,-7,-11,10,-2,3
Cc1c(Cc2ccccc2)[n+](=O)c2ccccc2n1[O-],1,-11,-11,17,-2,7
Cn1c(=Nc2ccc(N3CCOCC3)cc2)ccc2ccccc21,0,0,48*,-4,-6,-13
CC1(C)Cc2c(sc3nn[nH]c(=O)c23)CO1,1,-10,-15,25,-4,5
CCOC(=O)C1CCN(CCC(=O)Nc2cc(C)ccc2C)CC1,16*,-4,2,8,-3,-2
CNCCC=C1c2ccccc2C=Cc2ccccc21,1,4,98*,-3,-4,-25
Cc1ccccc1NC(=O)CC(=O)Nc1ccccc1C,1,-8,2,7,-3,0
COc1cccc(NC(=O)N(C)C[C@H]2Oc3cc(Br)ccc3S(=O)(=O)N([C@H](C)CO)C[C@H]2C)c1,0,28*,20*,-7,-3,-12
COc1ccc(C(CCNCc2ccc(OC(C)C)cc2)C(C)C)cc1 (centres undefined),9,12,36*,-13,-2,-17
